Laboratory results: PubChem BioAssay
Records with an inconclusive call do not appear. Activity calls are given as the source filed them.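 How the source made its calls, unless noted: active means response below a set limit, under 55% cells CD8-positive and vesicle-bound, and CD8 cells' 90th-percentile brightness under 279; inactive means the rest.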

Experiments:
[1] = yeast TOR pathway RPL19A-GFP modulators, primary screen, cell-based, S. cerevisiae, multiplex flow cytometry (AID 1862; in the data active means percent of DMSO control GFP below about 86%;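 further: lower values mimic rapamycin by blocking the RPL19A rise seen in DMSO cells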); settings: S. cerevisiae RPL19A-GFP strain, flow cytometry fluorescence, 3 h; at 10 µM; stronger effect = lower value
[2] = modulators of MEP2-GFP levels in yeast, primary screen, S. cerevisiae, multiplex flow cytometry (AID 1867;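 active means GFP response, as percent of the DMSO control, above the screen-wide mean plus 3 SD, about 139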;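 further: median GFP channel fluorescence of barcode-gated MEP2-GFP cells measured by flow cytometry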); settings: S. cerevisiae MEP2-GFP strain, 3 h, at 10 µM, stronger effect = higher value, 100% means same as DMSO wells
[3] = modulators of CIT2-GFP expression in yeast, primary screen, S. cerevisiae, GFP fusion, multiplex flow cytometry (AID 1870;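 active means percent response above a set limit, the screen-wide mean plus 3 SD, cut at about 130% in these data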;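 further: barcoded CIT2-GFP strain pooled with four other GFP strains with rapamycin as positive control; median GFP fluorescence per well over plate mean of DMSO wells so 100% = DMSO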); settings: 3 h, at 10 µM, stronger effect = higher value
[4] = modulators of LAP4-GFP expression in yeast, primary screen, S. cerevisiae, multiplex flow cytometry (AID 1873;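 active means GFP signal, as percent of the solvent control, above the screen mean plus 3 SD, about 149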); settings: 3 h, at 10 µM, stronger effect = higher value
[5] = modulators of AGP1-GFP expression in yeast TOR pathway, primary screen, cell-based, multiplex flow cytometry, S. cerevisiae (AID 1887;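 active means GFP signal above the screen-wide mean plus 3 SD, that is over about 124.5% of the solvent control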;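 further: AGP1-GFP fusion strain of S. cerevisiae within a five-strain barcoded multiplex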); settings: 3 h, at 10 µM, stronger effect = higher value
[6] = inhibitors of CD8+ T cell-vesicle binding, pilot screen, LFA-1/ICAM-1 modulator project, MLPCN validation set, flow cytometry (AID 2523); settings: 2C mouse CD8+ T cells, at 7 µM, stronger effect = lower value; double positive events: measured here: CD8+/vesicle+ event percentage;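 on vesicle binding response: mean PE anti-B7-1 fluorescence of CD8+ cells relative to row control; 100% = QL9-loaded vesicles with DMSO vehicle in the same plate row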
[7] = biological target: Integrin beta-1 (Homo sapiens) + Integrin alpha-4 (Homo sapiens) (UniProt P13612+P05556); assay: inhibition of HUTS-21 binding to VLA-4, pilot screen, VLA-4 allosteric modulator project, U937 cells, HUTS-21 mAb, flow cytometry, validation set (AID 2674;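 active means inhibition above 50%, about 3 SD of the validation set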;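 further: antibody binding induced by the VLA-4 ligand LDV present at three times its Kd; 0% = LDV ligand with antibody and no compound and 100% = antibody without LDV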); settings: HUTS-21 LIBS mAb binding, at 6.7 µM, stronger effect = higher value, binding induced by LDV ligand
Integrin beta-1 (Homo sapiens) + Integrin alpha-4 (Homo sapiens), sequence (P05556 whole entry, looked up): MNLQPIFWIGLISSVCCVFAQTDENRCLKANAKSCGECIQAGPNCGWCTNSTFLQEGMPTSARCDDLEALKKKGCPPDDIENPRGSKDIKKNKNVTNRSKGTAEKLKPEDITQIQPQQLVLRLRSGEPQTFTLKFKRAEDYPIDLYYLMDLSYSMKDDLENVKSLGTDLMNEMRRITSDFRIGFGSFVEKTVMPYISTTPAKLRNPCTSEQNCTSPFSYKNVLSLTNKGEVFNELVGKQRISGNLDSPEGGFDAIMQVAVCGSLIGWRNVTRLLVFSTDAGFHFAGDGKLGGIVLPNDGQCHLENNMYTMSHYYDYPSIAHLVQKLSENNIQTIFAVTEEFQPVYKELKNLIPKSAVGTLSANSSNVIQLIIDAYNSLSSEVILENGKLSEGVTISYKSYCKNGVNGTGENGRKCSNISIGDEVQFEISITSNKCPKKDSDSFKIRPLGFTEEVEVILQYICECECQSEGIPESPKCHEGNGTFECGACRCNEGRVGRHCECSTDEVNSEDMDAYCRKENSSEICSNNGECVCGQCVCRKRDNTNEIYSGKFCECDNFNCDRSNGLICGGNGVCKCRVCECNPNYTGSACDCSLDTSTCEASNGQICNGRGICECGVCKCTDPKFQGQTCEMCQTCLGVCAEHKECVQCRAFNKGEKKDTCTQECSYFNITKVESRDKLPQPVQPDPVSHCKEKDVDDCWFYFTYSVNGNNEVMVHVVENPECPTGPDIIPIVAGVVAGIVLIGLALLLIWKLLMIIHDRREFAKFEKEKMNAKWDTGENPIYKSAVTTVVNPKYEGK
Integrin beta-1 (Homo sapiens) + Integrin alpha-4 (Homo sapiens), sequence (P13612 whole entry, looked up): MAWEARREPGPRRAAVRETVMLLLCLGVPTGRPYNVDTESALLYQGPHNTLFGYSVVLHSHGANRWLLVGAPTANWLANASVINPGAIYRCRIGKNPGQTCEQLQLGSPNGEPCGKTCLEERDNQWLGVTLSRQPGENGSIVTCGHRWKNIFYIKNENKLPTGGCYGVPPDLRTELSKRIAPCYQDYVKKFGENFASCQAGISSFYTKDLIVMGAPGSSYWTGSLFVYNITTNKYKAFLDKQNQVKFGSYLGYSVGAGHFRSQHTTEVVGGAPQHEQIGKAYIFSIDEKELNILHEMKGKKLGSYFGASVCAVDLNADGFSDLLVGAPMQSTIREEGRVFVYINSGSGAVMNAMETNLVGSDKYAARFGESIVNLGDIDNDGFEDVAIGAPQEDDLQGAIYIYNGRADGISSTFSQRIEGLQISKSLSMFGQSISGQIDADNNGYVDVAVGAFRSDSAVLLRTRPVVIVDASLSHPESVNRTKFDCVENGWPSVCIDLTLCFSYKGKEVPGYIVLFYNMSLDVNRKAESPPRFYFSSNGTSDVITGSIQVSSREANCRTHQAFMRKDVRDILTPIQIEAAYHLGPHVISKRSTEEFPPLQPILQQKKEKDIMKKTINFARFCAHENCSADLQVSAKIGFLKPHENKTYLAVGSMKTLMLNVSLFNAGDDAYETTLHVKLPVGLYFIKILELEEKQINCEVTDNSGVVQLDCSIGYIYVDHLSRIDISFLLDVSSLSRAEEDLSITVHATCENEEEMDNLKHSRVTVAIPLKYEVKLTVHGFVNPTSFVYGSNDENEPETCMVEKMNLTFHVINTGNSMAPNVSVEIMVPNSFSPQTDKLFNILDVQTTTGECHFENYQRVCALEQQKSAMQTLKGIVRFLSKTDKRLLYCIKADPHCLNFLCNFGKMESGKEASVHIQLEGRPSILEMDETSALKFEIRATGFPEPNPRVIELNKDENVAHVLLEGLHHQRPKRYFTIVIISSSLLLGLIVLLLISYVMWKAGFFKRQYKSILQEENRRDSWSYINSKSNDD

[8] = superoxide lowering in aged yeast cells, pilot screen, validation compound set (AID 2706;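 active means superoxide response below 65% of plate, a cut near 3 SD across the whole screen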;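 further: yeast exposed to compound for one week at 30 degrees C before staining; 100% = mean of all compound wells on the same plate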); settings: S. cerevisiae aging, superoxide DHE fluorescence; at 10 µM, stronger effect = lower value
[9] = biological target: Beta-adrenergic receptor kinase 1 (Homo sapiens) (UniProt P25098); assay: GRK2 binders displacing RNA aptamer, biochemical, validation, human GRK2, bead flow cytometry (AID 488806;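 active means aptamer binding inhibition above 30%, about 3 SD of noise from non-fluorescent compounds; inactive means inhibition at or below 30%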); settings: bead-bound GRK2, FAM-aptamer displacement, at 10 µM, stronger effect = higher value
Beta-adrenergic receptor kinase 1 (Homo sapiens), sequence (P25098 whole entry, looked up): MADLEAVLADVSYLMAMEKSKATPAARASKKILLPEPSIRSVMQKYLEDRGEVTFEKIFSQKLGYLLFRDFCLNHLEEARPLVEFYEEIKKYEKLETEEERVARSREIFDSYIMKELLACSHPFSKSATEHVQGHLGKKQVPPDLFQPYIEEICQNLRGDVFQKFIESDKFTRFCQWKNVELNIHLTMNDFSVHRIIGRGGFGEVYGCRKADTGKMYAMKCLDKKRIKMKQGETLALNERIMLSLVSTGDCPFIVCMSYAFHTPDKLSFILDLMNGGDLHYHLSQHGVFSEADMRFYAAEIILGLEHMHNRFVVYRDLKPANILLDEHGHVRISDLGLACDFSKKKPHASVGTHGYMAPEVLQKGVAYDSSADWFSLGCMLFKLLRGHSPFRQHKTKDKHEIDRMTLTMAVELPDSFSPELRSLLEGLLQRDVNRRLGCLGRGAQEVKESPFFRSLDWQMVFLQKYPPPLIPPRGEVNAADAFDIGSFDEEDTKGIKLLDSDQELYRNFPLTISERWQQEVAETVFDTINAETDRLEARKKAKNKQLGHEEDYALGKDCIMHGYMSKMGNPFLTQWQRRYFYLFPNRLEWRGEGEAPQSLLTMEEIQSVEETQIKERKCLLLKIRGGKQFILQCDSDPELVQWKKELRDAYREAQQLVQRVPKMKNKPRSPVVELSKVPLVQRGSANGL

[10] = biological target: AP-2 complex subunit beta (Homo sapiens) (UniProt P63010); assay: inhibitors of arrestin peptide binding to AP2, pilot screen, biochemical, validation set, GST-AP2 beads, flow cytometry (AID 504541;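 active means inhibition above 54%, about 3 SD of non-fluorescent compounds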;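 further: AP2 carries R879A mutation and is captured from E. coli lysate; bead-bound FITC arrestin peptide fluorescence measuring arrestin peptide binding to AP2; 0% = DMSO wells and 100% = excess unlabeled arrestin peptide control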); settings: FITC arrestin peptide, at 10 µM, stronger effect = higher value, AP2 beta2 appendage fragment, R879A mutant
AP-2 complex subunit beta (Homo sapiens), sequence (P63010 whole entry, looked up, the tested form may be a part, one chain of several): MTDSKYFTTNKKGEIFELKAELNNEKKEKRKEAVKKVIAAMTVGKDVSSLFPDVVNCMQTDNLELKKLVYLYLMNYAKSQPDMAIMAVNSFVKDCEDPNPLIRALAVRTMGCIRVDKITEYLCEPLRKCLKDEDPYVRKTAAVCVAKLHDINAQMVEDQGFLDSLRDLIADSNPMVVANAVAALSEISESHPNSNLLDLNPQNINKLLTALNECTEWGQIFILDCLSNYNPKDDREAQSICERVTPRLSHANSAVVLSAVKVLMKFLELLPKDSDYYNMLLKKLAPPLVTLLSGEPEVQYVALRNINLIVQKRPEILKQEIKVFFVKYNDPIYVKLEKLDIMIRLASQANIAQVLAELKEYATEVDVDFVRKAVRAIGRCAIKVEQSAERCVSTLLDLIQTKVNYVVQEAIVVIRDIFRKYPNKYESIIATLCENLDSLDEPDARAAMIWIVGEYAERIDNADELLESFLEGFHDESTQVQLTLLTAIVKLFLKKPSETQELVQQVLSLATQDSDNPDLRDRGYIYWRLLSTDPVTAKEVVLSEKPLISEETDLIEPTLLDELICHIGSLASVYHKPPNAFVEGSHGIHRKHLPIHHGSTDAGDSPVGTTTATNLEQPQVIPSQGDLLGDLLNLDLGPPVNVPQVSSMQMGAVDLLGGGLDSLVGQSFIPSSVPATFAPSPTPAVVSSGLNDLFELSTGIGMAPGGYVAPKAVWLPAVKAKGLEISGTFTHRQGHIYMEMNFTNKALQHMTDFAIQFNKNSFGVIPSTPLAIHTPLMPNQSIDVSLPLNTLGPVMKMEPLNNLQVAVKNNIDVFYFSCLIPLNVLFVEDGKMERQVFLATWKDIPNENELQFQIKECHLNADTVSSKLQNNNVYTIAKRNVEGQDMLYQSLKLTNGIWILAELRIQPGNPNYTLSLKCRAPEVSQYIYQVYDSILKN

[11] = yeast V-ATPase proton transport modulators, S. cerevisiae, pHLuorin, HTS validation (AID 504600; in the data active means response above about 15%;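 further: plate controls were DMSO for no effect and reference compound for full effect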); settings: S. cerevisiae pHLuorin cytosolic pH, at 10 µM, stronger effect = higher value
[12] = test system: anti-desmoglein-3 scFv antibody binding to human DSG3; assay: inhibitors of anti-DSG3 scFv binding to DSG3, pilot screen, biochemical, validation compound set, bead-based, flow cytometry (AID 588368;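 active means binding below the plate cutoff, the plate median minus 3 SD, with a reading above zero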;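 further: signal is the median channel fluorescence of bead-bound GFP antibody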); settings: Protein G beads, DSG3-Fc, scFv-GFP binding, at 10 µM, stronger effect = lower value
[13] = inhibitors of fungal efflux pumps CDR1, CDR2, MDR1, pilot screen, validation compound set, multiplex, phenotypic (AID 588506;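 active means efflux inhibition above 0.42, the validation set average plus 4 SD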;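 further: Nile Red retained in cells so higher fluorescence means more efflux inhibition; 0 = negative control wells and 1 = enniatin B 25 µM full block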); settings: S. cerevisiae pump-expressing triplex, Nile Red efflux flow cytometry; at 10 µM; stronger effect = higher value; the pumps come from Candida albicans
[14] = biological target: ATP-binding cassette sub-family B member 6 (Homo sapiens) (UniProt Q9NP58); assay: ABCB6 transporter inhibitors, pilot screen, K562-ABCB6 cells, flow cytometry, validation set (AID 588550;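 active means inhibition above the screen-wide mean plus 3 SD, about 51%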;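 further: 0% = DMSO wells and 100% = benzethonium chloride 70 µM positive control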); settings: K562-ABCB6 porphyrin accumulation, 1 h, at 10 µM, stronger effect = higher value
ATP-binding cassette sub-family B member 6 (Homo sapiens), sequence (Q9NP58 whole entry, looked up): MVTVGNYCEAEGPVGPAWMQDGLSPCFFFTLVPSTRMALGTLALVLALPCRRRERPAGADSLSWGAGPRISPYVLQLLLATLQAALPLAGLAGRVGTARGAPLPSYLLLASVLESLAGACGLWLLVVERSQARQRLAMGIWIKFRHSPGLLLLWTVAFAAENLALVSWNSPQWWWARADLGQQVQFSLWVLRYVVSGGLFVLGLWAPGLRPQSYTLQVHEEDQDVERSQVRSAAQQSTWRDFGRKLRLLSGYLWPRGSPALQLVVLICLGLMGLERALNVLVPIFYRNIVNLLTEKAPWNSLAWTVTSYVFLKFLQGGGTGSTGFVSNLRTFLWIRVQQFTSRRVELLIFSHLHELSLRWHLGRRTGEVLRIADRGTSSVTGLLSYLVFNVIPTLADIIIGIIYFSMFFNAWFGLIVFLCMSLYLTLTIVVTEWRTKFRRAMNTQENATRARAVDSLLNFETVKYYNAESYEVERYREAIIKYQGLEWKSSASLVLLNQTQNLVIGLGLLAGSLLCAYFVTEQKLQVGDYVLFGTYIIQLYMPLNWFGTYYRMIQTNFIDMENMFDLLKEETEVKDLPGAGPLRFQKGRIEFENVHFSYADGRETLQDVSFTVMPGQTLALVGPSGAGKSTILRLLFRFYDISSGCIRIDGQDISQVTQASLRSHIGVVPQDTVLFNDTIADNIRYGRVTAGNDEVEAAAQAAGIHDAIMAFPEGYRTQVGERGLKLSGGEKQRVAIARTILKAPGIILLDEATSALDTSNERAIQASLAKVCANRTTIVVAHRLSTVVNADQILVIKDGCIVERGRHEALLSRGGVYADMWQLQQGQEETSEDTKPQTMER

[15] = promoters of myeloid differentiation in arrested cells, primary screen, cell-based, GFP/MAC1 double positive, flow cytometry, validation set (AID 588685;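 active means differentiation response of at least 50%, scaled between solvent and reference control, from cells with both markers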;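 further: compound exposure lasts four days before antibody staining and flow analysis; 0% = DMSO wells and 100% = 5 µM fulvestrant positive control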); settings: ER-HoxA9 marrow cells, stronger effect = higher value, normalized: vehicle 0, fulvestrant 100

Nc1ccc(S(=O)(=O)c2ccc(N)cc2)cc1
percent of DMSO control GFP [1]: 100% (inactive)
GFP response vs DMSO [2]: 102% (inactive)
percent response of DMSO control [3]: 93% (inactive)
GFP response vs DMSO [4]: 103% (inactive)
GFP response, % of DMSO [5]: 99.3% (inactive)
double positive events [6]: 63.7%
vesicle binding response [6]: 142% (inactive)
inhibition [7]: 8.15% (inactive)
superoxide response (% of plate) [8]: 97.8% (inactive)
aptamer binding inhibition [9]: 0% (inactive)
inhibition [10]: 2.16% (inactive)
response [11]: -1.03% (inactive)
binding (% of control) [12]: 100% (inactive)
efflux inhibition (fraction of control) [13]: 0.14 (inactive)
inhibition [14]: 5% (inactive)
differentiation response [15]: -5.05% (inactive)

CN1CCC(=C2c3ccccc3C=Cc3ccccc32)CC1
percent of DMSO control GFP [1]: 98.8% (inactive)
GFP response vs DMSO [2]: 99.9% (inactive)
percent response of DMSO control [3]: 105% (inactive)
GFP response vs DMSO [4]: 104% (inactive)
GFP response, % of DMSO [5]: 99.7% (inactive)
double positive events [6]: 62.8%
vesicle binding response [6]: 194% (inactive)
inhibition [7]: 13.8% (inactive)
superoxide response (% of plate) [8]: 88.8% (inactive)
aptamer binding inhibition [9]: -3% (inactive)
inhibition [10]: 24.3% (inactive)
response [11]: -5.41% (inactive)
binding (% of control) [12]: 97.2% (inactive)
efflux inhibition (fraction of control) [13]: -0.09 (inactive)
inhibition [14]: 8% (inactive)
differentiation response [15]: -29.3% (inactive)

CC(C)CCOCC(=O)Nc1cccc(C(=O)O)c1
percent of DMSO control GFP [1]: 99.5% (inactive)
GFP response vs DMSO [2]: 107% (inactive)
percent response of DMSO control [3]: 98.8% (inactive)
GFP response vs DMSO [4]: 95.4% (inactive)
GFP response, % of DMSO [5]: 99.7% (inactive)
double positive events [6]: 59.8%
vesicle binding response [6]: 174% (inactive)
inhibition [7]: 10.9% (inactive)
superoxide response (% of plate) [8]: 110% (inactive)
aptamer binding inhibition [9]: 1% (inactive)
inhibition [10]: 41.3% (inactive)
response [11]: -5.9% (inactive)
binding (% of control) [12]: 103% (inactive)
efflux inhibition (fraction of control) [13]: -0.12 (inactive)
inhibition [14]: 3% (inactive)
differentiation response [15]: 11.1% (inactive)

CCCCC1C(=O)N(c2ccccc2)N(c2ccccc2)C1=O
percent of DMSO control GFP [1]: 98.1% (inactive)
GFP response vs DMSO [2]: 117% (inactive)
percent response of DMSO control [3]: 101% (inactive)
GFP response vs DMSO [4]: 89.7% (inactive)
GFP response, % of DMSO [5]: 97.5% (inactive)
double positive events [6]: 66%
vesicle binding response [6]: 258% (inactive)
inhibition [7]: 3.55% (inactive)
superoxide response (% of plate) [8]: 94.9% (inactive)
aptamer binding inhibition [9]: 0% (inactive)
inhibition [10]: 33.1% (inactive)
response [11]: -1.74% (inactive)
binding (% of control) [12]: 111% (inactive)
efflux inhibition (fraction of control) [13]: -0.06 (inactive)
inhibition [14]: 8% (inactive)
differentiation response [15]: 17.2% (inactive)

COc1ccc(C2NC(=O)c3ccccc3N2)cc1OC (centres undefined)
percent of DMSO control GFP [1]: 98.8% (inactive)
GFP response vs DMSO [2]: 99.9% (inactive)
percent response of DMSO control [3]: 96.9% (inactive)
GFP response vs DMSO [4]: 94.3% (inactive)
GFP response, % of DMSO [5]: 92.2% (inactive)
double positive events [6]: 64.4%
vesicle binding response [6]: 117% (inactive)
inhibition [7]: 10.9% (inactive)
superoxide response (% of plate) [8]: 108% (inactive)
aptamer binding inhibition [9]: 5% (inactive)
inhibition [10]: 3.03% (inactive)
response [11]: 1.73% (inactive)
binding (% of control) [12]: 95.1% (inactive)
efflux inhibition (fraction of control) [13]: 0.06 (inactive)
inhibition [14]: 11% (inactive)
differentiation response [15]: -3.43% (inactive)

CCOc1ccc(NC(=O)N[C@@H](CCSC)C(=O)OC)cc1
percent of DMSO control GFP [1]: 105% (inactive)
GFP response vs DMSO [2]: 106% (inactive)
percent response of DMSO control [3]: 104% (inactive)
GFP response vs DMSO [4]: 96.4% (inactive)
GFP response, % of DMSO [5]: 105% (inactive)
double positive events [6]: 52.6%
vesicle binding response [6]: 164% (inactive)
inhibition [7]: 5.36% (inactive)
superoxide response (% of plate) [8]: 117% (inactive)
aptamer binding inhibition [9]: 1% (inactive)
inhibition [10]: 5.32% (inactive)
response [11]: 4.65% (inactive)
binding (% of control) [12]: 98.5% (inactive)
efflux inhibition (fraction of control) [13]: -0.47 (inactive)
inhibition [14]: 6% (inactive)
differentiation response [15]: 9.49% (inactive)

Clc1ccc2c(c1)C(N1CCNCC1)=Nc1ccccc1O2
percent of DMSO control GFP [1]: 107% (inactive)
GFP response vs DMSO [2]: 106% (inactive)
percent response of DMSO control [3]: 109% (inactive)
GFP response vs DMSO [4]: 101% (inactive)
GFP response, % of DMSO [5]: 105% (inactive)
double positive events [6]: 64%
vesicle binding response [6]: 200% (inactive)
inhibition [7]: -42.2% (inactive)
superoxide response (% of plate) [8]: 103% (inactive)
aptamer binding inhibition [9]: -1% (inactive)
inhibition [10]: 24.4% (inactive)
response [11]: -1.95% (inactive)
binding (% of control) [12]: 101% (inactive)
efflux inhibition (fraction of control) [13]: -0.47 (inactive)
inhibition [14]: 7% (inactive)
differentiation response [15]: -8.27% (inactive)

Cc1nc2sccn2c(=O)c1CCN1CCC(=C(c2ccc(F)cc2)c2ccc(F)cc2)CC1
percent of DMSO control GFP [1]: 101% (inactive)
GFP response vs DMSO [2]: 98.6% (inactive)
percent response of DMSO control [3]: 105% (inactive)
GFP response vs DMSO [4]: 121% (inactive)
GFP response, % of DMSO [5]: 121% (inactive)
double positive events [6]: 61.2%
vesicle binding response [6]: 217% (inactive)
inhibition [7]: 2.29% (inactive)
superoxide response (% of plate) [8]: 86.3% (inactive)
aptamer binding inhibition [9]: -2% (inactive)
inhibition [10]: -0.42% (inactive)
response [11]: -6.88% (inactive)
binding (% of control) [12]: 109% (inactive)
efflux inhibition (fraction of control) [13]: 0.08 (inactive)
inhibition [14]: 2% (inactive)
differentiation response [15]: -4% (inactive)

CCOC(=O)NN1C(=O)c2ccccc2NC1c1ccc(OC)c(OC)c1 (centres undefined)
percent of DMSO control GFP [1]: 95.1% (inactive)
GFP response vs DMSO [2]: 103% (inactive)
percent response of DMSO control [3]: 95.9% (inactive)
GFP response vs DMSO [4]: 103% (inactive)
GFP response, % of DMSO [5]: 99.6% (inactive)
double positive events [6]: 64.4%
vesicle binding response [6]: 121% (inactive)
inhibition [7]: 7.22% (inactive)
superoxide response (% of plate) [8]: 99.5% (inactive)
aptamer binding inhibition [9]: 2% (inactive)
inhibition [10]: -4.55% (inactive)
response [11]: -6.37% (inactive)
binding (% of control) [12]: 102% (inactive)
efflux inhibition (fraction of control) [13]: -0.05 (inactive)
inhibition [14]: 14% (inactive)
differentiation response [15]: 46.6% (inactive)
